PLCg1 inh = inhibitors of human phospholipase C gamma1 | inhibition, % at 12.2 µM | 370,000 tested, 0.84% active | purified PLC-gamma1, fluorogenic substrate, fluorescence | P19174 | AID 720700; in the data active = inhibition above about 9.5%
LEDGF integ inh = blocks HIV-1 LEDGF/p75-dependent DNA integration; AID 743269; 370,000 tested, 0.64% active; TR-FRET IN-LEDGF/p75 DNA integration, Eu/Cy5; inhibition, % at 3.7 µM;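 active = inhibition above the screen-wide mean plus 3 SD, cut at about 13% in these data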;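 note: signal is the Cy5 over europium emission ratio at 671 and 618 nm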
MBD2 inh = inhibitors of human MBD2 binding to methylated oligonucleotide; Q9UBB5; TR-FRET; inhibition, % at 4.4 µM; 370,000 tested, 0.31% active; AID 686964; in the data active = inhibition above about 13%
UHRF1 binding = UHRF1 methyl-DNA binding inhibition; 370,000 tested, 0.75% active; UHRF1 binding to methylated oligo, TR-FRET; Q96T88; AID 687016; inhibition, % at 4.4 µM; in the data active = inhibition above about 21%;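 note: UHRF1 SRA domain binding a hemimethylated CpG hairpin DNA probe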
PLC-beta3 inh = blocks human PLC-beta3 enzyme activity; Q01970; Purified PLC-beta3, fluorogenic substrate, fluorescence; AID 720704; inhibition, % at 12.2 µM; 370,000 tested, 0.18% active; in the data active = inhibition above about 11%
Target sequence (Q01970 whole entry, looked up): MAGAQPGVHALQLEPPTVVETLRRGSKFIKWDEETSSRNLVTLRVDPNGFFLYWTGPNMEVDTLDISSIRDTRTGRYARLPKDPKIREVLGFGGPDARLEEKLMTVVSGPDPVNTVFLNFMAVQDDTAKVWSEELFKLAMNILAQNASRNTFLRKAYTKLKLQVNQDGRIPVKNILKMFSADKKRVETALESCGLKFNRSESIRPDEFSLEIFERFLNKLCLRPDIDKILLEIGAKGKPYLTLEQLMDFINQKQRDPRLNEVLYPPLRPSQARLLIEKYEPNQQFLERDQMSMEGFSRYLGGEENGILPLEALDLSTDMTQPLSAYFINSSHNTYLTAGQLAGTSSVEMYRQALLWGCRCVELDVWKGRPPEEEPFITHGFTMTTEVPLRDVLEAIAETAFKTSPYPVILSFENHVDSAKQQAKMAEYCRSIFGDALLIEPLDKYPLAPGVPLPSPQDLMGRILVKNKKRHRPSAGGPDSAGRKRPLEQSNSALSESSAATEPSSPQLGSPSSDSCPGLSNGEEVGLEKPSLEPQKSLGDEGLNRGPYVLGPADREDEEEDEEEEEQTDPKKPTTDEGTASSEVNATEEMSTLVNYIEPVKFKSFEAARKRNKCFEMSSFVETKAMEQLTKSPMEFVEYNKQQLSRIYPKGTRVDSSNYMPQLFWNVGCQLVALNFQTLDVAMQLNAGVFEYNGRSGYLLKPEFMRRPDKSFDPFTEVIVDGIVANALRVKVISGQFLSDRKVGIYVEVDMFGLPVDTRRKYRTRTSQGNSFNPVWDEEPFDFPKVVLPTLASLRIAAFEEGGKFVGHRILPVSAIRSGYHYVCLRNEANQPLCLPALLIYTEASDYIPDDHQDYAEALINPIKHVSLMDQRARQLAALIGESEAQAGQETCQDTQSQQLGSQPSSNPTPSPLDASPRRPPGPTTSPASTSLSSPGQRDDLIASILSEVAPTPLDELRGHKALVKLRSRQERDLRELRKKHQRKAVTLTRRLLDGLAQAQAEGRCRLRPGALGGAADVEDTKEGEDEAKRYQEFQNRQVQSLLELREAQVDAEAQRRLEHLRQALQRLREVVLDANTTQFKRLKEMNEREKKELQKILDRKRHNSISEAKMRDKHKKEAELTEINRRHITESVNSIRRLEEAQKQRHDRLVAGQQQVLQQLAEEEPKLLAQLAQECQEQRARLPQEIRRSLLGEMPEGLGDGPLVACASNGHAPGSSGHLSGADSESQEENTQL
IN multimer act = HIV-1 integrase multimerization activation, counter-screen; shares compounds with LEDGF integ inh; TR-FRET HIV-1 integrase multimerization, biochemical; activation, % at 7.7 µM; 2,000 tested, 17% active; in the data active = activation above about 8.9%
TR-FRET interf = optically interferes with TR-FRET readout in LEDGF counter-screen; shares compounds with LEDGF integ inh; TR-FRET optical interference counterscreen, HIV-1 IN multimerization; inhibition, % at 7.7 µM; 2,000 tested, under 10 active; AID 1053135;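 active = inhibition above the mean over all tested compounds plus 3 SD, which no compound reached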
LEDGF integ conf = confirmation of HIV-1 LEDGF/p75-dependent integration inhibitors | AID 1053136 | 2,000 tested, 36% active | shares compounds with LEDGF integ inh | TR-FRET LEDGF/p75-dependent HIV-1 integration, biochemical | inhibition, % at 3.7 µM; in the data active = inhibition above about 14%
Each line names hits and unclear results; the compound was inactive in the other large screens (follow-up assays come after a bar, where shown). Most compounds without a hit are left out; they make up all but 2.3% or so of the library.

CC1=C(SCc2ccccc2)C(=O)c2ccccc2C1=O	LEDGF integ inh 24 | IN multimer act inactive | TR-FRET interf inactive | LEDGF integ conf 44
CCOc1cc(N2CCOCC2)c(OCC)cc1NC(=O)CSc1ncccc1C(=O)O	LEDGF integ inh 29 | IN multimer act inactive | TR-FRET interf inactive | LEDGF integ conf inactive
COc1cc(C(=O)O)c2c(c1C)OC(=O)c1c(C)cc(O)c(C=O)c1O2	LEDGF integ inh 17 | IN multimer act inactive | TR-FRET interf inactive | LEDGF integ conf 38
O=C1CCCN1CC1CCN(Cc2nc(CC3CC3)no2)CC1	none
CSc1nc(NCCOCCO)c2sc3nc(-c4ccco4)c4c(c3c2n1)CCC4	LEDGF integ inh 26, UHRF1 binding 29 | IN multimer act inactive | TR-FRET interf inactive | LEDGF integ conf 15
COc1ccc(S[C@]2(C(=O)N3CCN(c4ncccn4)CC3)CC(=O)N(C(=O)Nc3ccc(C)c(Cl)c3)[C@@H]2c2ccc(OC)cc2)cc1	none
Cc1nn(Cc2ccc(F)cc2)c(C)c1NC(=O)c1noc2c1CCCCC2	LEDGF integ inh 40 | IN multimer act inactive | TR-FRET interf inactive | LEDGF integ conf inactive
C(=NOCCc1ccccc1)c1cccnc1	none
O=S(=O)(c1ccc2c(c1)N(Cc1ccc(Cl)cc1)C1CCCN21)N1CCOCC1 (centres undefined)	LEDGF integ inh 23 | IN multimer act inactive | TR-FRET interf inactive | LEDGF integ conf inactive
C[C@@H]1[C@H](O)[C@@H](C)/C=C/C=C/C=C/C=C/C=C/C=C/C=C/[C@H](OC2O[C@H](C)[C@@H](O)[C@H](N)[C@@H]2O)C[C@@H]2O[C@](O)(C[C@@H](O)C[C@@H](O)[C@H](O)CC[C@@H](O)C[C@@H](O)CC(=O)O[C@H]1C)C[C@H](O)[C@H]2C(=O)O (some centres undefined)	LEDGF integ inh 32 | IN multimer act inactive | TR-FRET interf inactive | LEDGF integ conf 78
O=C(Nc1nccs1)c1ccc(S(=O)(=O)N2CCCCC2)cc1	LEDGF integ inh 15 | IN multimer act inactive | TR-FRET interf inactive | LEDGF integ conf inactive
O=C(CSc1nnc(-c2ccccc2)n1-c1ccc(Cl)cc1)NN=Cc1c[nH]c2ccccc12	none
Cc1cccc(NC(=S)NN2CCOCC2)c1C	none
Cc1ccc(C(=O)Nc2nc(-c3ccccc3)c(-c3ccccc3)o2)cc1	LEDGF integ inh 21 | IN multimer act inactive | TR-FRET interf inactive | LEDGF integ conf 23
O=C(CC1CC2CCC1C2)Nc1nc(-c2ccccn2)cs1 (centres undefined)	LEDGF integ inh 16 | IN multimer act inactive | TR-FRET interf inactive | LEDGF integ conf inactive
c1coc(-c2cnc3ccccc3n2)c1	none
COc1ccccc1N1CCN(Cc2nc(N)nc(Nc3ccc(C)c(Cl)c3)n2)CC1	LEDGF integ inh 13 | IN multimer act inactive | TR-FRET interf inactive | LEDGF integ conf inactive
COc1ccc(-n2c(COc3ccccc3)nnc2SCC(=O)Nc2ccc3c(c2)OCCO3)cc1	none
O=C(CSc1ccc2c(c1)OCCO2)Nc1ccc(N2CCOCC2)cc1	none
Cc1cccc(NC(=O)C2CCCN(c3nnc(-n4cccc4)s3)C2)c1C (centres undefined)	none
CN1CCN(c2ccc3c(c2)Oc2ccccc2CN(Cc2cn(Cc4ccc(F)cc4)nn2)S3(=O)=O)CC1	none
Cc1ccc(NC(=O)[C@@H]2CCCN2S(=O)(=O)c2cccc3cccnc23)c(C)c1	none
CCCCCCN1CCN(C2CN(Cc3cn(Cc4ccccc4)nn3)S(=O)(=O)C2)CC1 (centres undefined)	none
Oc1ccc2ccccc2c1C=Nc1ccc(N2CCOCC2)cc1	LEDGF integ inh 28 | IN multimer act inactive | TR-FRET interf inactive | LEDGF integ conf inactive
CCC(NC(=O)CCCN1C(=O)COc2ccc(C)cc21)c1ccccc1 (centres undefined)	none
CC(=O)Nc1ccc(S(=O)(=O)Nc2nc3ccccc3nc2Nc2ccc(C(=O)O)c(O)c2)cc1	LEDGF integ inh 26, UHRF1 binding 26 | IN multimer act 23 | TR-FRET interf inactive | LEDGF integ conf 29
COc1ccc(-n2c(SCC(=O)Nc3ccccc3-c3ccccc3)nnc2-c2ccco2)cc1	none
CN(C)c1nc(N/N=C/c2c[nH]c3ccccc23)nc(N2CCOCC2)n1	none
CC(=O)Nc1ccc(C(=O)/C=C/c2ccco2)cc1	LEDGF integ inh 28 | IN multimer act 12 | TR-FRET interf inactive | LEDGF integ conf 35
CC1C/C(=C/c2cccs2)C(=O)/C(=C/c2cccs2)C1 (centres undefined)	LEDGF integ inh 29, UHRF1 binding 28 | IN multimer act inactive | TR-FRET interf inactive | LEDGF integ conf inactive
CC(C)C[C@H]1COc2cc(N3CCCC3)ccc2S(=O)(=O)N1C	none
COC(=O)[C@@]12CCCCC=C1N(CCc1ccc(Cl)cc1)C(=O)[C@H]2CC(=O)NCC1CCCCC1	none
COc1cc2c(C#N)c(N3CCCCC3)nc(N)c2c(N)n1	LEDGF integ inh 34 | IN multimer act inactive | TR-FRET interf inactive | LEDGF integ conf inactive
COC(=O)c1ccc(S(=O)(=O)N2CCC(NC(=O)CCC3CCCC3)CC2)cc1	none
CCC[C@H]1[C@@H](OC(=O)NCCc2c[nH]c3ccccc23)CC[C@@]23CCCN2C(=O)CCC[C@@H]13	none
Cc1ccc(N(CC(=O)NC2CCCCC2)S(=O)(=O)c2c(C)noc2C)cc1	LEDGF integ inh 21 | IN multimer act inactive | TR-FRET interf inactive | LEDGF integ conf inactive
Cc1cccc(CCNC(=O)c2ccc(Sc3ccccc3Cl)c([N+](=O)[O-])c2)c1	none
COc1ccccc1NC(=O)Cc1nnc(SCC(=O)Nc2ccc(F)cc2F)n1C	none
Oc1c(Br)cc(Br)cc1CNc1cccc2cccnc12	LEDGF integ inh 40 | IN multimer act inactive | TR-FRET interf inactive | LEDGF integ conf 21
CC1=C2NC(N)=[N+](Cc3ccccc3)CC2n2c(=O)n(-c3ccccc3)c(=O)n2C1 (centres undefined)	none
CCn1c(SCC(=O)NN=Cc2c(C)nn(-c3ccccc3)c2C)nnc1-c1ccc(OC)c(OC)c1	none
CC(=O)NC1C(=O)N(CCN2CCOCC2)c2ccc(Br)cc21 (centres undefined)	LEDGF integ inh 16 | IN multimer act inactive | TR-FRET interf inactive | LEDGF integ conf 37
COc1cccc(NC(=O)CN(C)C(=O)Cc2ccc3c(c2)OCCO3)c1	LEDGF integ inh 92 | IN multimer act inactive | TR-FRET interf inactive | LEDGF integ conf inactive
O=C(CCSCc1cccc(Cl)c1)NC1CCCC1	LEDGF integ inh 51 | IN multimer act inactive | TR-FRET interf inactive | LEDGF integ conf inactive
Cc1nc(N2CCN(C(=O)C3CCCCC3)CC2)c2c3c(sc2n1)CCCC3	none
CCOC(=O)CC[C@@]1(C(=O)OCC)C[C@@H](CC(=O)N2CCOCC2)C(=O)N2CCCC=C21	none
COc1cc(N)c2ncccc2c1OC	LEDGF integ inh 27 | IN multimer act inactive | TR-FRET interf inactive | LEDGF integ conf inactive

High-throughput results from PubChem.
